TDP1 cell CPT: DT40-hTDP1 cell growth loss with CPT. chicken DT40 Tdp1-/-;hTDP1 cells + 20 nM CPT, ATP luminescence, 48 h. Potency, µM (doses to about 46.2 µM), most hits filed as inhibitors. 420,000 tested, 12% active. AID 686979; also: nearly all actives have a fitted effect of over 55% in size
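Chicken DT40 Tdp1-/- cells complemented with human TDP1, 400 cells/well, exposed to compounds plus 20 nM camptothecin for at least 48 h at 37 C; viability read as ATP content by CellTiter-Glo luminescence.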
TDP1 cell noCPT: qHTS for Inhibitors of human tyrosyl-DNA phosphodiesterase 1 (TDP1): qHTS in cells in absence of CPT; DT40 Tdp1-/- hTDP1 cells, no CPT, ATP luminescence, 48 h; Potency, µM (series often up to 46.2 µM), actives largely listed as inhibitors; 420,000 tested, 15% active; also: nearly all actives have a fitted effect of over 55% in size
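Stably hTDP1-transfected Tdp1-null chicken DT40 cells were treated with library compounds minus camptothecin and grown for at least 48 hr at 37 °C, after which cellular ATP was quantified by luminescence.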
IL-1B inflam inh: inhibitors of inflammasome signaling (IL-1 beta secretion); THP-1 LPS/ATP IL-1B secretion, AlphaLISA, 16 h; stronger effect = lower value; activity change, % at 57.5 µM; 360,000 tested, 4.7% active; AID 743279; in the data active = activity change below about -50%; inconclusive = mostly about -30% to -49%
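THP-1 cells pretreated 1 hr with compounds (up to 57.5 uM final), then stimulated with LPS (250 ng/mL final) plus ATP (1.25 mM final); secreted IL-1B measured by AlphaLISA after 16 hr, decreased signal indicating inhibition.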
ELG1 DNA repair: ELG1-dependent DNA repair inhibition; HEK293T ELG1-luciferase reporter, luminescence, 16 h; DNA damage induced by 5-fluorouridine; Potency, µM (doses to about 46.1 µM), actives largely listed as inhibitors; 330,000 tested, 2.3% active; also: nearly all actives have a fitted effect of over 55% in size
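Luminescence from the luciferase reporter, measured 30 min after ONE-Glo reagent at room temperature, was the read-out. Beforehand, 2,000 cells per well were exposed for 16 hr at 37 °C to 5-fluorouridine together with compound or vehicle.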
HT1080-NT tox: kills 2HG-producing HT-1080-NT fibrosarcoma cells | 360,000 tested, 1.6% active | HT-1080-NT fibrosarcoma viability, CellTiter-Glo ATP luminescence, 48 h | Potency, µM (doses to about 46.1 µM), most hits filed as cytotoxic;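 also: NT is the 2HG producing partner of a matched IDH1 knockdown line; nearly all actives have a fitted effect of over 55% in size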
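HT-1080-NT; 750 cells/well; 5% FBS RPMI; 48 h compound, 37 degrees C; CellTiter-Glo luminescence; curve fitting and curve-class assignment.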
HT1080 IDH1KD tx: HT-1080 IDH1 knockdown cell toxicity (counter line); HT-1080 IDH1 knockdown viability, ATP luminescence, 48 h; Potency, µM (series often up to 46.1 µM), usual class: cytotoxic; 360,000 tested, 2% active; AID 686971
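Assay cells: HT-1080 with IDH1 knockdown, 750 per well, RPMI/5% FBS. Exposure: 48 h at 37 °C following 2 h pre-incubation. Read: CellTiter-Glo luminescence; fitted concentration-response, curve class assigned.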
Hits are given with their value; n = inactive; u = inconclusive; x = not tested or not shown. Only some compounds are listed: those with a hit (about 19% of all), similar ones and a draw of the others. Unless noted, calls follow the shape of the dose curve; as a rule, active = well fitted curve in the direction sought with a large enough effect; inconclusive = small, poorly fitted or top-dose-only effect, or another doubt; inactive = no such curve, though single readings can be large; an effect the other way counts as inactive or inconclusive.

SMILES	TDP1 cell CPT	TDP1 cell noCPT	IL-1B inflam inh	ELG1 DNA repair	HT1080-NT tox	HT1080 IDH1KD tx
COc1ccc(CN2CC[C@H]3C=CC[C@@H](C(=O)N4CCN(c5ccccc5)CC4)[C@H]3C2=O)cc1OC	n	n	x	x	x	x
C[C@H](O)[C@@H]1CN2CCc3c([nH]c4ccc(-c5ccc6c(c5)OCO6)cc34)[C@@H]2C[C@@H]1N(C)C(=O)NC1CCCCC1	n	u	n	x	n	n
Cc1ccc(Nc2nnc(SCC(=O)Nc3cccc(S(=O)(=O)NC4=NCCCCC4)c3)s2)c(C)c1	u	26µM	u	u	n	n
Cc1ccc(OCc2nnc(SCc3cc(=O)[nH]c4ccccc34)n2-c2ccccc2)cc1	u	23µM	u	u	16µM	u
C=CCOc1ccc(Br)cc1CNCC	n	n	n	n	n	n
CC1(c2ccc(F)cc2)OC(=O)c2c1ccc1ccccc21 (stereo not given)	u	18µM	n	x	n	n
Cc1cccc(C(O)c2cnc(C)n2Cc2ccccc2)c1 (stereo not given)	u	18.4µM	n	x	n	n
Cc1cc(C)c2nc(N3CCC(C(=O)NCCCN4CCCCC4)CC3)sc2c1	u	u	n	n	23µM	18µM
OC[C@@H]1CN(C2CCCC2)C[C@H](n2cnc3c(NC4CC4)ncnc32)O1	n	n	n	x	u	n
Cc1nc2ccccn2c(=O)c1NC(=O)c1ccccc1Cl	n	n	x	x	x	x
C[n+]1cnc(-c2ccccc2)cc1-c1ccccc1	n	n	n	n	n	n
Clc1ccc(-c2nc3ccccc3nc2-c2ccccc2)cc1	u	21µM	n	n	n	n
COc1ccc(N(CC(=O)NCc2ccccc2)S(=O)(=O)c2c(C)n[nH]c2C)cc1	21µM	n	n	n	n	n
O=C(Nc1nc2ccc(S(=O)(=O)N3CCCC3)cc2s1)C1CCCCC1	2.6µM	4.6µM	n	u	21µM	15µM
C[C@@H]1CN([C@H](C)CO)C(=O)CCCn2nncc2CO[C@H]1CN(C)C(=O)Cc1ccccc1	n	n	n	x	n	n
O=C(NC(Cc1ccccc1)C(=O)O)/C(=C\c1ccc(Cl)cc1)NC(=O)c1ccco1 (stereo not given)	n	n	n	n	n	n
N#CCn1cc(/C=N/NC(=O)c2cc3c(ccc4ccccc43)o2)c2ccccc21	21µM	12µM	n	n	u	9.2µM
CCOc1ccc(-c2nnc3ccc(SCC(=O)Nc4nc5ccccc5s4)nn23)cc1	u	18µM	n	7.3µM	n	n
COc1ccccc1NC(=O)c1cnn(-c2ccccc2)c1-n1cccc1	18µM	18µM	x	x	x	x
Cc1ccc(C(=O)N[C@H](C(=O)Nc2cc(Cl)cc(Cl)c2)C(C)C)cc1	n	n	n	n	n	n
Cc1ccc(CN2[C@@H](CC3CCCCC3)COCCS2(=O)=O)cc1	u	13µM	n	n	n	n
CCn1c(=O)c2sccc2n2c(CCC(=O)N3CCN(c4ccc(C(C)=O)cc4)CC3)nnc12	n	n	x	x	x	x
CNc1cccc(-c2cccc(C(=O)N3CCOCC3)c2)n1	n	n	n	x	n	u
C=CCC(CC=C)(CNC(=O)C(=O)Nc1ccc(Br)cc1)c1ccc(OC)c(OC)c1	n	u	x	x	x	x
O=C(Nc1ccccc1)[C@@H]1CC=C[C@@H]2CCN(Cc3ccc(Cl)c(Cl)c3)C(=O)[C@@H]21	u	18µM	u	x	u	u
CCNc1ncc2nc(-c3ccccc3)c(=O)n(CCOC)c2n1	n	n	x	x	x	x
